# Measured values reported in PubChem BioAssay (NCATS).
# Records with an inconclusive call do not appear. A number with no mark means an inactive call. Activity calls are given as the source filed them. Calls come from the whole dose curve; as a rule, active = well fitted inhibition curve with a large enough effect; inconclusive = small, poorly fitted or top-dose-only effect; inactive = flat fitted curve, though single readings scatter. Peptide text beside a SMILES is read from it.
# Test system: CP203
# Experiment: qHTS profiling for inhibitors of Plasmodium falciparum proliferation (AID 504749); note: nearly all actives have a fitted effect of over 60% in size;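 for activity, negative = inhibition: 0% = DMSO vehicle and full inhibition = artemisinin control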
# Conditions: P. falciparum in erythrocytes, SYBR Green DNA, 72 h; series mostly up to 12.8 µM; activity, negative = inhibition: at the top concentration
# Procedure, shortened: (§1)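 In a 72 h erythrocytic culture (37 C, humidified, 5% CO2) at 2.5% hematocrit and 0.3% starting parasitemia, compounds were tested; SYBR Green I in detergent lysis buffer stained parasite DNA overnight.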
# Potency is the fitted concentration of half-maximal effect.
SMILES,"activity, negative = inhibition",Potency
CN(C)CCCOC1C(C(O)CO)OC2OC(C)(C)O[C@@H]21 (some centres undefined),-1.74% [at 28.7 µM],–
CCC(C)C(=O)OC1CCC=C2C=CC(C)C(CCC3CC(O)CC(=O)O3)[C@@H]21 (some centres undefined),-7.4% [at 28.7 µM],–
CC(=O)OC1CCC2C3CCc4cc(O)ccc4C3CCC12C (centres undefined),1.61% [at 28.7 µM],–
CC[C@@]12CCCN3CCc4c(n(c5ccccc45)[C@](O)(C(=O)OC)C1)C32 (some centres undefined),8.18% [at 28.7 µM],–
NC(C(=O)O)[C@@H]1CC(Cl)=NO1 (some centres undefined),–,3.38 µM (active)
CN1CC(=O)N=C1N,0.193% [at 28.7 µM],–
OCC1OC([S-])[C@H](O)C(O)C1O.[Au+] (some centres undefined),-2.08% [at 28.7 µM],–
CC(C)C1CCC(C(=O)NC(Cc2ccccc2)C(=O)O)CC1 (centres undefined),0.854% [at 28.7 µM],–
CCC(CCC(C)C1CCC2C3CC=C4CC(O)CC[C@@]4(C)C3CC[C@@]12C)C(C)C (some centres undefined),2.12% [at 28.7 µM],–
C[C@]12CCC(=O)C=C1CCC1C2C(=O)C[C@]2(C)C1CC[C@]2(O)C(=O)CO (some centres undefined),5.31% [at 28.7 µM],–
OCC1O[C@H](OC2C(CO)O[C@@](O)(CO)C2O)C(O)C(O)C1O (some centres undefined),0.914% [at 28.7 µM],–
CC1(C)OC2CO[C@]3(COS(N)(=O)=O)OC(C)(C)OC3C2O1 (some centres undefined),-1.05% [at 28.7 µM],–
CC1(C)OC2CC(=O)OC[C@@]23C1CC(=O)[C@]1(C)C3CC[C@@]2(C)C(c3ccoc3)OC(=O)C3O[C@@]321 (some centres undefined),-0.333% [at 28.7 µM],–
CCOC(=O)C1=CC(OC(CC)CC)C(NC(C)=O)C(N)C1 (centres undefined),-1.89% [at 28.7 µM],–
COC(=O)C(Cc1ccccc1)NC(=O)C(N)CC(=O)O (stereo not drawn) (H-Asp-Phe-OMe; configuration not given here),-9.52% [at 28.7 µM],–
C[C@]12C=CC(=O)C=C1CCC1C2C(O)C[C@]2(C)C1CC[C@]2(O)C(=O)CO (some centres undefined),0.283% [at 28.7 µM],–

SMILES,"activity, negative = inhibition",Potency
CC1(C)S[C@H]2C(NC(=O)[C@@H](N)c3ccc(O)cc3)C(=O)N2[C@@H]1C(=O)O (some centres undefined),1.21% [at 28.7 µM],–
CC(C)=CCC[C@](C)(O)C1CC=C(C)CC1 (some centres undefined),0.744% [at 28.7 µM],–
C[C@]1(c2ccccc2)OC(C(=O)O)=CC1=O,2.77% [at 28.7 µM],–
CC(=O)N[C@H](CC(C)C)C(=O)O,6.15% [at 28.7 µM],–
COc1ccc2cc(C(C)CO)ccc2c1 (centres undefined),1.77% [at 28.7 µM],–
COC1C=CO[C@@]2(C)Oc3c(C)c(O)c4c(O)c(c(C=NN5CCN(C)CC5)c(O)c4c3C2=O)NC(=O)/C(C)=C\C=CC(C)C(O)[C@@H](C)C(O)C(C)[C@H](OC(C)=O)C1C (some centres undefined),–,4.26 µM (active)
CC1CCC(C(C)C)C(=O)C1 (centres undefined),0.627% [at 28.7 µM],–
CNC1CC(N)[C@H](O)[C@@H](O[C@@H]2OC(CO)C3OC4(OC(C(N)CO)C(O)C(O)C4O)O[C@@H]3[C@H]2O)C1O (some centres undefined),-1.29% [at 28.7 µM],–
CCCC(=O)O[C@]1(C(=O)CO)CCC2[C@@H]3CCC4=CC(=O)CC[C@]4(C)C3C(O)C[C@]21C (some centres undefined),-4.35% [at 28.7 µM],–
CC(=O)[C@]1(O)CCC2C3C=C(Cl)C4=CC(=O)C5CC5[C@@]4(C)C3CC[C@]21C (some centres undefined),-2.45% [at 28.7 µM],–
CC(=O)N[C@@H]1C(O)OC(CO)C(O)C1O (some centres undefined),1.2% [at 28.7 µM],–
C/C1=C2N=C(/C=C3N=C(/C(C)=C4\[N-]C(C)(C5N=C1C(C)(CCC(=O)NCC(C)OP(=O)([O-])O[C@H]1C(O)C(n6cnc7cc(C)c(C)cc76)O[C@@H]1CO)C5CC(N)=O)C(C)(CC(N)=O)C4CCC(N)=O)C(C)(CC(N)=O)C\3CCC(N)=O)C(C)(C)C/2CCC(N)=O.[CH2-]C1OC(n2cnc3c(N)ncnc32)C(O)C1O.[Co] (some centres undefined),-0.39% [at 28.7 µM],–
O=C1OC(CO)C(O)C(O)C1O (centres undefined),3.72% [at 28.7 µM],–
COc1cc(C2c3cc4c(cc3C(O[C@@H]3OC5COC(c6cccs6)OC5C(O)C3O)C3COC(=O)C23)OCO4)cc(OC)c1O (some centres undefined),–,3.79 µM (active)
Nc1nc2ncc(CNc3ccc(C(=O)NC(CCC(=O)O)C(=O)O)cc3)nc2c(=O)[nH]1 (centres undefined),-11.3% [at 28.7 µM],–

# Test system: CP211
# Experiment: as above
# Conditions: P. falciparum in erythrocytes, SYBR Green DNA, 72 h; series mostly up to 12.8 µM; activity, negative = inhibition: at the top concentration
# Procedure, shortened: as §1
SMILES,"activity, negative = inhibition",Potency
CN(C)CCCOC1C(C(O)CO)OC2OC(C)(C)O[C@@H]21 (some centres undefined),3.14% [at 28.7 µM],–
CCC(C)C(=O)OC1CCC=C2C=CC(C)C(CCC3CC(O)CC(=O)O3)[C@@H]21 (some centres undefined),-6.65% [at 28.7 µM],–
CC(=O)OC1CCC2C3CCc4cc(O)ccc4C3CCC12C (centres undefined),8.27% [at 28.7 µM],–
CC[C@@]12CCCN3CCc4c(n(c5ccccc45)[C@](O)(C(=O)OC)C1)C32 (some centres undefined),-1.48% [at 28.7 µM],–
NC(C(=O)O)[C@@H]1CC(Cl)=NO1 (some centres undefined),–,2.69 µM (active)
CN1CC(=O)N=C1N,4.58% [at 28.7 µM],–
OCC1OC([S-])[C@H](O)C(O)C1O.[Au+] (some centres undefined),-6.77% [at 28.7 µM],–
CC(C)C1CCC(C(=O)NC(Cc2ccccc2)C(=O)O)CC1 (centres undefined),-0.32% [at 28.7 µM],–
CCC(CCC(C)C1CCC2C3CC=C4CC(O)CC[C@@]4(C)C3CC[C@@]12C)C(C)C (some centres undefined),3.4% [at 28.7 µM],–
C[C@]12CCC(=O)C=C1CCC1C2C(=O)C[C@]2(C)C1CC[C@]2(O)C(=O)CO (some centres undefined),3.22% [at 28.7 µM],–
OCC1O[C@H](OC2C(CO)O[C@@](O)(CO)C2O)C(O)C(O)C1O (some centres undefined),-0.894% [at 28.7 µM],–
CC1(C)OC2CO[C@]3(COS(N)(=O)=O)OC(C)(C)OC3C2O1 (some centres undefined),0.215% [at 28.7 µM],–
CC1(C)OC2CC(=O)OC[C@@]23C1CC(=O)[C@]1(C)C3CC[C@@]2(C)C(c3ccoc3)OC(=O)C3O[C@@]321 (some centres undefined),0.979% [at 28.7 µM],–
CCOC(=O)C1=CC(OC(CC)CC)C(NC(C)=O)C(N)C1 (centres undefined),-7.93% [at 28.7 µM],–
COC1C=CO[C@@]2(C)Oc3c(C)c(O)c4c(O)c(c5c(nc6cc(C)ccn65)c4c3C2=O)NC(=O)/C(C)=C\C=CC(C)C(O)[C@@H](C)C(O)C(C)[C@@H](OC(C)=O)C1C (some centres undefined),–,15.1 µM (active)
COC(=O)C(Cc1ccccc1)NC(=O)C(N)CC(=O)O (stereo not drawn) (H-Asp-Phe-OMe; configuration not given here),-0.605% [at 28.7 µM],–
C[C@]12C=CC(=O)C=C1CCC1C2C(O)C[C@]2(C)C1CC[C@]2(O)C(=O)CO (some centres undefined),2.97% [at 28.7 µM],–

SMILES,"activity, negative = inhibition",Potency
CC1(C)S[C@H]2C(NC(=O)[C@@H](N)c3ccc(O)cc3)C(=O)N2[C@@H]1C(=O)O (some centres undefined),1.59% [at 28.7 µM],–
CC(C)=CCC[C@](C)(O)C1CC=C(C)CC1 (some centres undefined),-0.697% [at 28.7 µM],–
CO[C@]12C(COC(N)=O)C3=C(C(=O)C(C)=C(N)C3=O)N1CC1NC12 (some centres undefined),–,19 µM (active)
C[C@]1(c2ccccc2)OC(C(=O)O)=CC1=O,1.65% [at 28.7 µM],–
CC(=O)N[C@H](CC(C)C)C(=O)O,0.518% [at 28.7 µM],–
COc1ccc2cc(C(C)CO)ccc2c1 (centres undefined),4.02% [at 28.7 µM],–
COC1C=CO[C@@]2(C)Oc3c(C)c(O)c4c(O)c(c(C=NN5CCN(C)CC5)c(O)c4c3C2=O)NC(=O)/C(C)=C\C=CC(C)C(O)[C@@H](C)C(O)C(C)[C@H](OC(C)=O)C1C (some centres undefined),–,4.26 µM (active)
CC1CCC(C(C)C)C(=O)C1 (centres undefined),-2% [at 28.7 µM],–
CNC1CC(N)[C@H](O)[C@@H](O[C@@H]2OC(CO)C3OC4(OC(C(N)CO)C(O)C(O)C4O)O[C@@H]3[C@H]2O)C1O (some centres undefined),-2.54% [at 28.7 µM],–
CCCC(=O)O[C@]1(C(=O)CO)CCC2[C@@H]3CCC4=CC(=O)CC[C@]4(C)C3C(O)C[C@]21C (some centres undefined),6.22% [at 28.7 µM],–
CC(=O)[C@]1(O)CCC2C3C=C(Cl)C4=CC(=O)C5CC5[C@@]4(C)C3CC[C@]21C (some centres undefined),-0.304% [at 28.7 µM],–
CC(=O)N[C@@H]1C(O)OC(CO)C(O)C1O (some centres undefined),-6.56% [at 28.7 µM],–
O=C1OC(CO)C(O)C(O)C1O (centres undefined),-0.203% [at 28.7 µM],–
CNC1C(OC2C(O[C@@H]3C(O)C(O)[C@@H](N=C(N)N)C(O)C3N=C(N)N)OC(C)[C@@]2(O)CO)OC(CO)C(O)C1O (some centres undefined),0.47% [at 28.7 µM],–
COc1cc(C2c3cc4c(cc3C(O[C@@H]3OC5COC(c6cccs6)OC5C(O)C3O)C3COC(=O)C23)OCO4)cc(OC)c1O (some centres undefined),–,3.38 µM (active)
Nc1nc2ncc(CNc3ccc(C(=O)NC(CCC(=O)O)C(=O)O)cc3)nc2c(=O)[nH]1 (centres undefined),-1.49% [at 28.7 µM],–
